PubChem BioAssay

Experiment: binders of probe aFGF2 on microarray, primary screen, stem cell growth factor project, biochemical, small-molecule microarray, fluorescence 635/667 (AID 1067);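 also: measures binding of biotinylated aFGF2 protein to printed compounds on slides; z-score merges feature fluorescence and signal-to-noise across triplicate slides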
Conditions: higher = more signal

Going from `COC(=O)c1ccc(OC)c(/C=C\CC(CCc2ccccc2)OC(C)=O)c1` (stereo not given) to `CC(C)CNC(=O)[C@@]1(C)c2ccccc2C(=O)N(Cc2ccccc2)[C@H]1c1ccc(CO)cc1`, the composite z-score falls from -0.118 to -0.206.

Going from `C[N+](C)(C)CCCC[C@@H]1NC(=O)[C@H]2C[C@@H](C(=O)NCCCCCCN)[C@@H](c3cccc(OCCO)c3)N2C1=O` to `CCCCCCCCCCC(O)C1C=CC2C(=O)NC(=O)C2N1Nc1ccccn1` (stereo not given), the composite z-score falls from 0.0852 to -0.0899.

First: C/C=C/[C@@H](CCn1cc([C@H](O)c2ccccc2)nn1)[Si](C)(C)c1ccc(OC)cc1
Second: C=CCN1C(=O)[C@@]2(O[C@@H](CCn3cc([C@H](O)c4ccccc4)nn3)[C@H]([Si](C)(C)c3ccc(OC)cc3)[C@H]2C)c2cc(NC(=O)c3ccc(OC)cc3)ccc21
The composite z-score of the first is lower: -0.0462 for the first, 0.0084 for the second.

First: COC(=O)[C@@]1(Cc2ccc(F)cc2)[C@H]2c3cc(C(=O)N(C)C)n(CCSCCO)c3C[C@H]2CN1C(=O)c1ccccc1
Second: COC(=O)[C@@]1(Cc2ccc(F)cc2)[C@@H]2[C@@H](CC(=O)[C@H]2CC(=O)C(=O)N2CCCC2)CN1C(=O)c1ccccc1
The composite z-score of the first is higher: 0.203 for the first, 0.0255 for the second.

First: CC1CC/C=C\[C@H]2OC34C=CCN(Cc5ccccc5)C(=O)[C@H]3N(CCO)C(=O)[C@@H]4C2C(=O)O1 (stereo not given in full)
Second: CC1CC/C=C\[C@H]2OC34C=CCN(c5ccc(Cl)cc5)C(=O)[C@H]3N(C(CO)C(C)C)C(=O)[C@]4(C)C2C(=O)O1 (stereo not given in full)
The composite z-score of the first is higher: -0.0662 for the first, -0.146 for the second.

Going from `C=C(COC)C(=O)CC[C@H](OC(=O)c1ccccc1-c1ccccc1C(=O)O)c1ccc(OCCO)cc1` to `C=CCC(OC(C)=O)[C@@H]1[C@@H](N(Cc2cc3ccccc3o2)C(=O)Cc2ccc(OC)cc2)c2cc(OCCCO)ccc2N1C(=O)c1ccc(-c2ccccc2)cc1` (stereo not given in full), the composite z-score rises from -0.0729 to -0.0601.

First: O=C1O[C@@H](c2ccccc2)[C@@H](c2ccccc2)N2[C@@H](c3ccc(O)cc3)[C@]3(C(=O)Nc4ccc(C#CC5(O)CCCCCC5)cc43)[C@@H](C(=O)N3CCN(c4ncccn4)CC3)[C@H]12
Second: COCCOC(=O)N1C(=O)[C@@]2(c3cc(C#Cc4ccc(OC)cc4)ccc31)[C@H](C(=O)N1CCc3cc(OC)c(OC)cc3C1)[C@H]1C(=O)O[C@H](c3ccccc3)[C@H](c3ccccc3)N1[C@@H]2c1ccc(O)cc1
The composite z-score of the first is higher: 0.0011 for the first, -0.129 for the second.

Going from `CC[C@@H]1[C@@H]2C3C(=O)N(CC)C(=O)C3CC(=O)[C@@H]2[C@H](c2ccc(C)cc2)N1S(=O)(=O)c1ccc(C)cc1` (stereo not given in full) to `CCCN1C(=O)[C@@H]2Cc3c([nH]c4ccccc34)[C@@H](c3cccc(O)c3)N2C1=O`, the composite z-score falls from 0.161 to -0.113.

Compared with `COCCOC(=O)N1C(=O)[C@@]2(c3cc(C#CCCO)ccc31)[C@H](C(=O)NC[C@H](O)c1ccccc1)[C@H]1C(=O)O[C@H](c3ccccc3)[C@H](c3ccccc3)N1[C@@H]2c1ccccc1OCCO`, `COCCOC(=O)N1C(=O)[C@@]2(c3cc(C#CCCO)ccc31)[C@H](c1ccc(OCCO)cc1)N1[C@H](c3ccccc3)[C@H](c3ccccc3)OC(=O)[C@H]1[C@@H]2C(=O)N1CCc2cc(OC)c(OC)cc2C1` is lower in composite z-score: -0.0048 for the first, -0.0732 for the second.

Compared with `C=CCOC(=O)[C@@H]1[C@H]2C(=O)O[C@H](c3ccccc3)[C@H](c3ccccc3)N2[C@H](c2ccc(OCCOC(=O)[C@@H]3C[C@@H]4C(=O)N[C@@H](CCCCNC(C)=O)C(=O)N4[C@@H]3c3ccc(O)cc3)cc2)[C@@]12C(=O)Nc1ccc(I)cc12`, `COc1ccccc1CN1C(=O)c2ccccc2[C@](Cc2ccccc2I)(C(=O)NCCN2CCOCC2)[C@@H]1c1ccc(CO)cc1` is higher in composite z-score: -0.0502 for the first, 0.103 for the second.

Going from `CC(C)CCC[C@@H](C)[C@H]1CC[C@@]2(C)C3=C(CC[C@]12C)[C@@]1(C)CC[C@H](OC(=O)c2ccc(N)cc2)C(C)(C)C1CC3` (stereo not given in full) to `COc1ccc([Si](C)(C)[C@@H]2[C@@H](CCO)O[C@]3(C(=O)N(Cc4ccccc4)c4ccc(N5CCCCC5=O)cc43)[C@H]2C)cc1`, the composite z-score rises from -0.145 to 0.0026.

First: COc1ccc([Si](C)(C)[C@@H]2[C@@H](CC(=O)N(CCO)Cc3ccccc3)O[C@]3(C(=O)N(Cc4ccc(N5CCOC5=O)cc4)c4ccccc43)[C@H]2C)cc1
Second: C=CC[C@]1(C(=O)NCC(O)CO)N=C(c2ccc(OCCCO)cc2)O[C@H]1c1ccccc1N=[N+]=[N-] (stereo not given in full)
The composite z-score of the first is lower: -0.093 for the first, 0.0649 for the second.

Molecule `CCCCCCC#C[Si](O[C@H](c1ccccc1)c1cn(Cc2cccc(Cl)c2)nn1)(C(C)C)C(C)C` has a composite z-score of -0.161.
